# Reference: PubChem BioAssay AID588405 (Sanford-Burnham Center for Chemical Genomics, 2011)
# About 6,200 (1.7%) of roughly 360,000 compounds were called active.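 The calls were made as follows: active = inhibition of at least 50% at 20 µM; inactive = the rest.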 The full list was thinned out, with actives kept by preference.
# Experiment: inhibition of PEG-3 promoter activity – cell-based, HeLa, luciferase luminescence, primary screen (AID 588405)
# Conditions: HeLa PEG-Prom luciferase reporter, overnight, at 20 µM, hits give high values
row,SMILES,inhibition
1,OC(c1cc(Cl)cc(Cl)c1)c1ncc(-c2ccccc2C(F)(F)F)[nH]1 (centres undefined),35.8% (inactive)
2,CCOC(=O)C1(C)CCCN(C(=O)c2ccc(N(C)C)cc2)C1 (centres undefined),0.13% (inactive)
3,CCC(=O)Nc1nc(C)c(C(=O)Nc2cccc(Cl)c2)s1,-28.7% (inactive)
4,CN(c1ccc2nc3ccccc3c(=O)n2n1)C1CCCCC1,81.5% (active)
5,COc1cccc2sc3cc(NCC[C@@H]4CCCN4C)ccc3c(=O)c12,-254% (inactive)
6,CCN(CC)CCCNC(=S)N(CCO)Cc1cc2cc3c(cc2[nH]c1=O)OCO3,5.64% (inactive)
7,O=C1CC(c2cccc(Br)c2)C2=C(CCCC2=O)N1 (centres undefined),-11.1% (inactive)
8,CC(=O)Nc1ccc(C=Cc2ccc([N+](=O)[O-])cc2)cc1,-310% (inactive)
9,CCOC1=C2CN(S(=O)(=O)c3ccc(C)cc3)[C@H](c3cccs3)C[C@H]2[C@H]2C(=O)N(c3ccccc3)C(=O)[C@H]2C1,-59.4% (inactive)
10,O=C(c1[nH]ncc1-c1ccc(Cl)cc1)C1CO1 (centres undefined),52% (active)
11,Cc1csc(=O)n1CC(=O)OCC(=O)N(CC(C)C)c1c(N)n(Cc2ccccc2)c(=O)[nH]c1=O,-11.2% (inactive)
12,CN(Cc1ccccc1)C(=O)c1cccc(C(=O)N(C)Cc2ccccc2)c1,8.74% (inactive)
13,COCCNc1nc(Nc2ccccc2Cl)c2sc(-c3ccccc3)cc2n1,5.82% (inactive)
14,CCn1c(/C=C/c2ccc([N+](=O)[O-])o2)nc2ccccc2c1=O,93.3% (active)
15,CSc1nnc(NC(=O)c2nc(S(=O)(=O)Cc3ccc(C)cc3)ncc2Cl)s1,103% (active)
16,CCc1nc2c(OCc3cccc(OC)c3)cccn2c1N(C)C(=O)C(C)C,17.8% (inactive)
17,CC(C)(C)CC(C)(C)NCC(O)COCCOc1ccc(Br)cc1 (centres undefined),103% (active)
18,CSc1nc(N)c(C#N)c(-c2ccccc2Cl)c1C#N,53.6% (active)
19,Cc1cc(Br)ccc1NC(=O)CCCOc1cc(=O)n(C)c2ccccc12,-16.6% (inactive)
20,CCN(CC)CCNC(=O)Cn1cnc2sc(C)c(S(=O)(=O)N3CCOCC3)c2c1=O,-0.66% (inactive)
21,Cc1cccc(NC(=O)CN2CCN(C(=O)C3CCN(C(=O)/C=C/c4ccccc4)CC3)CC2)c1C,-10.7% (inactive)

row,SMILES,inhibition
1,CCCCC[C@@H]1C=C(C(=O)OCC)[C@H](c2ccccc2)N1S(=O)(=O)c1ccc(C)cc1,12.8% (inactive)
2,CCOc1ccc(CCN2C(=S)N([C@@H](CC(C)C)CN3CCC[C@@H]3CN3C(=S)NC[C@@H]3Cc3ccc(O)cc3)C[C@@H]2CC(C)C)cc1,14.2% (inactive)
3,COc1ccccc1Cc1c(-c2ccc(Cl)cc2)nc2ccc(Cl)cn12,-200% (inactive)
4,O=C1C=C(c2ccc(Cl)cc2)C(=O)N1Nc1ccccc1,105% (active)
5,CC1(C)C2CCC1(C)C(OC(=O)c1ccc(O)cc1)C2 (centres undefined),-14.1% (inactive)
6,CCn1cc(CN2CCC(C(=O)Nc3cccc(-c4cccc(Cl)c4)c3)CC2)cn1,54.4% (active)
7,CCCNC(=O)C1(C)CCN(Cc2ccc(Cl)c(Cl)c2)C1 (centres undefined),1.28% (inactive)
8,NC(=O)c1ccc(NC(=O)COC(=O)C(Cc2ccccc2)NC(=O)c2ccccc2)cc1 (centres undefined),-2.3% (inactive)
9,CC1(C(=O)Nc2cccc3c2CCCC3)CCN1C(=O)C1(c2ccccc2)CC1 (centres undefined),11.5% (inactive)
10,CCOC(=O)CCCNC(=O)CN1C(=O)NC(CCc2ccccc2)C1=O (centres undefined),1.97% (inactive)
11,COc1cc(SC#N)ccc1N=Cc1c(C)[nH]n(-c2ccc(C)cc2)c1=O,80.8% (active)
12,Cc1ccc(-c2nn(C(C)(C)C)c3ncnc(N)c23)cc1,55.2% (active)
13,COc1cccc(NC(=O)CN(C)C(C)C(=O)Nc2ccc(C#N)cc2)c1 (centres undefined),20% (inactive)
14,OC[C@@H]1CN(Cc2ccc(-c3ccccc3)cc2)C[C@H](n2cnc3c(NC4CCCC4)ncnc32)O1,19.6% (inactive)
15,COc1ccc(-c2nc3ccc(Br)cn3c2Cc2ccc(C)cc2)cc1OC,-58.2% (inactive)
16,O=C(CCl)N(Cc1cccc([N+](=O)[O-])c1)c1cccc(Cl)c1,109% (active)
17,COc1cc(/C=C2/C(=O)ON=C2C)ccc1OCc1ccccc1F,66.5% (active)
18,CCc1ccc(C2N3CC4([N+](=O)[O-])CN2CC([N+](=O)[O-])(C3)C4(C)C)cc1 (centres undefined),27.3% (inactive)
19,O=C(Nc1nnc(-c2ccc(F)cc2)s1)c1c(F)cccc1Cl,-27.2% (inactive)
20,COc1ccccc1NC(=O)CC(NCCN(C)C)C(=O)O (centres undefined),6.79% (inactive)
21,Cc1nc2ccccc2nc1CC(O)(c1ccccc1)c1ccccc1,-1.32% (inactive)

row,SMILES,inhibition
1,Cc1ccc(-c2ccc(/C=C(\C#N)C(N)=S)o2)c([N+](=O)[O-])c1,-30.5% (inactive)
2,CCCNC(=O)C1(C)CCN(C(=O)c2cc(F)ccc2C)C1 (centres undefined),-1.83% (inactive)
3,O=C(CCCCCn1c(=S)[nH]c2cc3c(cc2c1=O)OCO3)N1CCN(c2ccc(F)cc2)CC1,-0.75% (inactive)
4,O=C(CSc1nc(=O)n2ccccc2n1)Nc1ccc2c(c1)OCCO2,-14.4% (inactive)
5,CCOc1cc(NS(=O)(=O)c2ccc(OC)cc2)c(OCC)cc1NC(C)=O,11.6% (inactive)
6,COc1cc(F)c(C2=CC(=O)CC(C)(C)C2)cc1F,-42.1% (inactive)
7,COCc1cccc(-c2csc(C(O)c3ccc(F)cc3)n2)c1 (centres undefined),-120% (inactive)
8,CC1(C(=O)NS(=O)(=O)c2cccc(F)c2)CCN1C(=O)Cc1cc(F)ccc1F (centres undefined),7.15% (inactive)
9,Cc1cccc(C)c1-n1nnnc1C(CCc1ccccc1)N1CCN(C/C=C/c2ccccc2)CC1 (centres undefined),4.21% (inactive)
10,CCOC(=O)c1c(NC(=O)CCl)sc(C(=O)N(CC)CC)c1C,67.2% (active)
11,CSC1=NCCN1C(=O)c1ccc(S(=O)(=O)N2CCOCC2)cc1,-13.6% (inactive)
12,OC(CNCC1CCCO1)Cn1c2ccc(Br)cc2c2cc(Br)ccc21 (centres undefined),104% (active)
13,CCCNC(=O)C1(C)CCCN(C(=O)c2cccc(OC(C)=O)c2C)C1 (centres undefined),-1.66% (inactive)
14,O=C1Nc2cc(C(=O)N3CCC(N4CCCCC4)CC3)ccc2S/C1=C\c1ccccc1,90.7% (active)
15,CCS(=O)(=O)N1CCC(C(=O)N2CCN(c3ccccc3)CC2)CC1,-2.59% (inactive)
16,CC(CN1CCCCC1)OC(=O)c1ccccc1Cl (centres undefined),-5.2% (inactive)
17,CS(=O)(=O)/C(C#N)=C/c1cccn1S(=O)(=O)c1ccc([N+](=O)[O-])cc1,-17.4% (inactive)
18,O=C(NCCN1CCOCC1)/C(=C/c1ccc(F)cc1)NC(=O)c1ccccc1,-17.8% (inactive)
19,O=C1c2ccccc2-c2ccccc2NC1O (centres undefined),-8.48% (inactive)
20,COc1ccc(-c2coc3c(C(=O)NC(C)C)cccc23)c(C)c1,10.8% (inactive)
21,CCn1c(=S)[nH]c2sc3c(c2c1=O)CCCCC3,-19.3% (inactive)

row,SMILES,inhibition
1,O=[N+]([O-])c1ccc(CN2CC(N3CC=CC3)CS2(=O)=O)cc1 (centres undefined),-12% (inactive)
2,S=c1nc2ccccc2c2nc(-c3cccnc3)[nH]n12,-35.9% (inactive)
3,COc1ccc(-c2n[nH]c3c2CN(C(=O)c2ccc(F)cc2)CC3)cc1,-4.89% (inactive)
4,CC(C)(C)c1ccc(C(=O)NCC(=O)OCN2C(=O)c3ccccc3C2=O)cc1,-11.7% (inactive)
5,CC(=O)Nc1ccc(S(=O)(=O)N(C)c2nc3ccccc3nc2Cl)cc1,2.27% (inactive)
6,O=C(NCc1ccncc1)C1CCN(C(=O)c2cccc(Cl)c2)CC1,0.12% (inactive)
7,CC1CC(=S)Nc2ccccc2N1Cc1ccccc1 (centres undefined),55.4% (active)
8,CCc1nc2c(OCc3ccccc3)cccn2c1N(C)C(=O)c1ccco1,11.6% (inactive)
9,CC(C)OCCCNC(=O)CN1C(=O)/C(=C/c2ccccc2F)Oc2ccccc21,4.52% (inactive)
10,O=c1[nH]c(=S)[nH]c(O)c1/C=C1\C=Nc2ccccc21,60.8% (active)
11,O=C(C1=C(O)C(=O)N(CCOCCO)C1c1ccccn1)c1cccs1 (centres undefined),-2.88% (inactive)
12,CCCCN1CC(N2CCN(Cc3cccc(C)c3)CC2)CS1(=O)=O (centres undefined),-1.8% (inactive)
13,O=C1NC(c2ccccc2)=NC1(Nc1ccccn1)C(F)(F)F (centres undefined),-4.5% (inactive)
14,O=C(Nc1ccccc1C(=O)NCC1CCCO1)c1ccccc1F (centres undefined),6% (inactive)
15,O=C(Nc1cccc(C(F)(F)F)c1)c1ccc(N2CCNCC2)c([N+](=O)[O-])c1,22.1% (inactive)
16,Cc1c(NS(=O)(=O)c2cccc(C(=O)Nc3ccc(SC(F)F)cc3)c2)c(=O)n(-c2ccccc2)n1C,34.6% (inactive)
17,COc1ccccc1CCNC(=O)C1CCN(C(=O)/C=C/c2ccccc2)CC1,-46.9% (inactive)
18,Cc1noc(C)c1C(=O)NCC1COc2ccccc2O1 (centres undefined),15.8% (inactive)
19,COc1ccc(-c2cc3nc(NCCOc4ccccc4)ccn3n2)cc1,-70.4% (inactive)
20,COc1ccc([N+](=O)[O-])cc1NCC(=O)c1ccc(C)cc1,-17.2% (inactive)
21,CC1CC(C)CN(CC(=O)N2c3ccccc3CCc3ccccc32)C1 (centres undefined),9.54% (inactive)
